# Reference: PubChem BioAssay (NCI)
# Compounds without any hit were thinned out: in the full panel of roughly 83,000, 20% have a hit.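 Results are percent growth after 48 hours of single-concentration exposure. 100 means growth as in untreated cells, lower positive values show inhibition; negative values down to -100 show cell death.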 Unmarked numbers belong to inactive results. Calls of active or inactive are those of the source. The calls were made as follows: active = growth percent below 10; inactive = the rest.
# Columns and labels:
# Experiment in all cases: NCI-60 one-dose screen, 48 h (100 = growth as untreated, 0 = no growth, -100 = all killed)
# Conditions in all cases: 10 µM unless noted
# HCT-15 colon = tested on: HCT-15 colon
# HT29 colon = tested on: HT29 colon
# SNB-75 CNS = tested on: SNB-75 CNS
# SNB-19 CNS = tested on: SNB-19 CNS
# U251 CNS = tested on: U251 CNS
# PC-3 prostate = tested on: PC-3 prostate
# SK-MEL-5 melanoma = tested on: SK-MEL-5 melanoma
# UACC-62 melanoma = tested on: UACC-62 melanoma
# LOX IMVI melanoma = tested on: LOX IMVI melanoma
# SK-MEL-28 melanoma = tested on: SK-MEL-28 melanoma
# EKVX NSCLC = tested on: EKVX NSCLC
# SN12C renal = tested on: SN12C renal
# UO-31 renal = tested on: UO-31 renal
# TK-10 renal = tested on: TK-10 renal
# ACHN renal = tested on: ACHN renal
# CAKI-1 renal = tested on: CAKI-1 renal
# A498 renal = tested on: A498 renal
# CCRF-CEM leukemia = tested on: CCRF-CEM leukemia
# MOLT-4 leukemia = tested on: MOLT-4 leukemia
Structure (SMILES),growth (HCT-15 colon),growth (HT29 colon),growth (SNB-75 CNS),growth (SNB-19 CNS),growth (U251 CNS),growth (PC-3 prostate),growth (SK-MEL-5 melanoma),growth (UACC-62 melanoma),growth (LOX IMVI melanoma),growth (SK-MEL-28 melanoma),growth (EKVX NSCLC),growth (SN12C renal),growth (UO-31 renal),growth (TK-10 renal),growth (ACHN renal),growth (CAKI-1 renal),growth (A498 renal),growth (CCRF-CEM leukemia),growth (MOLT-4 leukemia)
Cc1[nH]n(C(N)=S)c(=O)c1N=Nc1ccc(S(=O)(=O)Nc2ccncn2)cc1,113%,105%,73.7%,99.8%,113%,77.1%,94.6%,101%,87.4%,98.9%,120%,97.6%,84.6%,126%,106%,155%,87.4%,-34.3% (active),106%
C=CC(=O)N1CCC[C@@H](n2nc(-c3ccc(Oc4ccccc4)cc3)c3c(N)ncnc32)C1,72.6%,30.1%,19.6%,49.8%,48.1%,57.2%,56.1%,20.6%,24.3%,79.2%,52.8%,27.2%,6.16% (active),-8.56% (active),23.5%,32.9%,-17.1% (active),54.8%,25.3%
COc1cc(CCc2cc(NC(=O)c3ccc(N4C[C@@H](C)N[C@@H](C)C4)cc3)n[nH]2)cc(OC)c1,53.5%,4.25% (active),6.83% (active),83.4%,45.2%,47.2%,17.3%,45.4%,-30.9% (active),35.7%,84.7%,31.1%,9.25% (active),57.6%,39.5%,20.4%,-1.03% (active),29.6%,10.6%
COc1ccc(COc2cc3oc(=O)c4cc(C(C)O)ccc4c3cc2OC)cc1 (stereo unspecified),36.6%,30.1%,13.7%,31.9%,46.5%,53%,56.3%,50.4%,76.3%,56.3%,68.9%,68.5%,64.5%,73.5%,48.4%,55.9%,84.6%,77.1%,54.5%
Cn1cc(-c2ccc(F)c(C(F)(F)F)c2)nc1C1CCN(c2ncnc3[nH]ncc23)CC1,70%,60.8%,-15% (active),52.5%,48%,71%,95.1%,75.7%,69.4%,86.2%,88%,63.7%,63.8%,66.6%,73.4%,62.2%,66.5%,72.4%,65.5%
Nc1nc(N)c2nc(-c3cccc(O)c3)c(-c3cccc(O)c3)nc2n1,92%,68%,39.9%,70.8%,71.6%,76.6%,89.1%,83%,89.6%,85.2%,82.2%,51.4%,65.9%,80.9%,69.3%,67.7%,74.9%,66.3%,90.6%
Cc1[nH]c(/C=C2\C(=O)Nc3ccc(F)cc32)c(C)c1C(=O)NC[C@H](O)CN1CCOCC1,19.1%,9.81% (active),35.2%,96.7%,60.5%,36.2%,21.4%,29.9%,9.27% (active),17.7%,44.9%,27.6%,-1.44% (active),50.1%,23.8%,4.97% (active),30.5%,33%,15.7%
CN1CCC(COc2cnc(-c3cccc(Cn4nc(-c5cccc(C#N)c5)ccc4=O)c3)nc2)CC1,12.4%,-38.5% (active),72.9%,78.2%,16.4%,67.8%,43.2%,95.1%,34.2%,-13.2% (active),58.6%,82.2%,77.8%,102%,74.4%,79%,95.1%,34.7%,55.2%
CCc1nc(C(N)=O)c(Nc2ccc(N3CCC(N4CCN(C)CC4)CC3)c(OC)c2)nc1NC1CCOCC1,25%,-23.9% (active),-45.3% (active),29.8%,32%,36.3%,66.4%,25.3%,-84.9% (active),24%,46.6%,29.2%,4.67% (active),25.4%,29%,20.2%,-92.6% (active),6.04% (active),17.2%
Nc1nc(Nc2ccccc2)c(C=Nc2ccccc2)c(=O)[nH]1,96.9%,101%,80.3%,89.1%,89.1%,87.5%,98.4%,84.3%,87.1%,109%,89.1%,91%,61%,116%,83.4%,68%,86.3%,92.1%,81.2%
NC1=Nc2cc(OCCCN3Cc4ccccc4C3)c(OCC3CC3)cc2C12CCCC2,25.1%,5.45% (active),60.3%,82.4%,49.5%,45.4%,-11% (active),45.7%,8.85% (active),-44% (active),72.6%,77.6%,42.1%,78.4%,83.1%,49.9%,68.4%,37%,44.2%
COc1cc(F)c(F)c(Nc2ccc(I)cc2F)c1NS(=O)(=O)C1(C[C@H](O)CO)CC1,26.9%,5.42% (active),41%,43%,35.6%,48.9%,19.1%,-3.18% (active),11.9%,3.06% (active),29.2%,51%,16.2%,27.7%,37.9%,30.5%,-48% (active),67%,43.2%
NC[C@@](O)(c1ccc(Cl)cc1)c1ccc(-c2cn[nH]c2)cc1,9.55% (active),1.46% (active),-6.12% (active),30.6%,19.1%,40.1%,39.3%,-2.01% (active),7.1% (active),3.21% (active),27.1%,29.3%,-13.6% (active),5.87% (active),11.6%,11.3%,-2.12% (active),15.8%,13.2%
CN1CCN(c2ccc(C(=O)Nc3n[nH]c4ccc(Cc5cc(F)cc(F)c5)cc34)c(NC3CCOCC3)c2)CC1,-65.7% (active),-56.8% (active),-93.2% (active),-50.3% (active),-83.7% (active),-12.3% (active),-96.5% (active),-78.4% (active),-89.7% (active),-87% (active),8.7% (active),-6.17% (active),-90.7% (active),-5.76% (active),-7.72% (active),-80.7% (active),-54.8% (active),1.8% (active),-20.4% (active)
CNc1ncc2cc(-c3cc(NC(=O)NCCC(C)(C)C)c(F)cc3C)c(C)nc2n1,19%,3.91% (active),-16.9% (active),23.6%,16%,49.1%,23.6%,-7.93% (active),-34.1% (active),-6.47% (active),29.4%,18.6%,3.87% (active),-4.98% (active),,4.36% (active),-35.4% (active),63.1%,20.6%
CCCCCC(=O)OCc1ccc(Cl)c(Cl)c1,109%,109%,96.5%,105%,98.2%,96.3%,108%,106%,96%,111%,116%,111%,90.5%,104%,107%,103%,,109%,98.7%
CC1=CC2c3oc(-c4ccccc4)c(C(=O)c4ccccc4)c3CNC2C=C1 (stereo unspecified),97.2%,84.2%,79.7%,91.6%,80.7%,94%,103%,87.9%,86.2%,111%,107%,88.5%,72.2%,96%,,94.8%,100%,76.1%,101%
C=CCCCOC1[C@H](OCc2ccccc2)C(OCc2ccccc2)C(OC)O[C@@H]1CNC(=O)c1cccc(I)c1 (stereo partly specified),24.9%,33.1%,54.4%,49.9%,25.4%,25%,-6.8% (active),30.9%,11.4%,70.5%,36.3%,38.7%,35.4%,64.5%,,38.3%,71.2%,13.8%,20.4%
CC(C)(O)CC(=O)NCCn1ccc2ncnc(Nc3ccc(Oc4cccc(C(F)(F)F)c4)c(Cl)c3)c21,12.2%,-24.2% (active),29.3%,18.7%,9.09% (active),1.54% (active),-19.9% (active),-7.61% (active),6.23% (active),-0.504% (active),8.11% (active),12.4%,-6.15% (active),-30.3% (active),8.71% (active),19.2%,,7.97% (active),7.32% (active)
Cc1ccc(C(=O)Nc2ccc(CN3CCN(C)CC3)c(C(F)(F)F)c2)cc1C#Cc1cnc2cccnn12,-83.1% (active),-69.8% (active),-99.1% (active),-98.3% (active),-98.5% (active),-64.1% (active),-98.8% (active),-89.1% (active),-94% (active),-97% (active),-84.4% (active),-92.8% (active),-93.6% (active),-98.7% (active),-100% (active),-99.9% (active),,-29.5% (active),-62.3% (active)
CO[C@H]1C[C@@H]2CC[C@@H](C)[C@@](O)(O2)C(=O)C(=O)N2CCCC[C@H]2C(=O)O[C@H]([C@H](C)C[C@@H]2CC[C@@H](OP(C)(C)=O)[C@H](OC)C2)CC(=O)[C@H](C)/C=C(\C)[C@@H](O)[C@@H](OC)C(=O)[C@H](C)C[C@H](C)\C=C/C=C/C=C/1C,47.6%,40.3%,17.6%,53%,40.4%,42.2%,51.6%,39.5%,42.7%,54.4%,49.8%,53.9%,27.3%,46%,54.4%,50.1%,2.06% (active),37.2%,28.8%
Cc1ccc(NC(=O)c2ccc(CN3CC[C@H](N(C)C)C3)c(C(F)(F)F)c2)cc1Nc1nccc(-c2cncnc2)n1,8.37% (active),-47.3% (active),-85.9% (active),19.6%,-36% (active),10.9%,-96.6% (active),-63.5% (active),-72.7% (active),-77.8% (active),15.3%,-32.6% (active),-61.3% (active),-30.1% (active),,6.85% (active),-59.9% (active),4.61% (active),-4.64% (active)
CC(C)(C)c1nc(-c2cccc(NS(=O)(=O)c3c(F)cccc3F)c2F)c(-c2ccnc(N)n2)s1,90.8%,8.76% (active),107%,111%,113%,100%,61.1%,30.9%,24.5%,37.1%,97.7%,80.1%,37.1%,65.2%,,56.4%,135%,59%,39.4%
COc1ccc(-c2cc3c(C)nc(N)nc3n(C3CCC(OCCO)CC3)c2=O)cn1 (stereo unspecified),3.45% (active),1.24% (active),-50.6% (active),-7.7% (active),-13.8% (active),5.19% (active),-77.3% (active),-52.5% (active),-55.5% (active),-29.4% (active),-4.74% (active),7.14% (active),-33.8% (active),-43.4% (active),-10.3% (active),-43.4% (active),,14.6%,8.49% (active)
CNC(=O)c1cc(Oc2ccc3nc(NC(=O)Nc4ccc(Cl)c(C(F)(F)F)c4)sc3c2)ccn1,23.5%,3.52% (active),-58.8% (active),33.5%,-9.69% (active),12.4%,25.7%,8.48% (active),1.46% (active),34.7%,9.24% (active),15.6%,-7.14% (active),-55.1% (active),-22.2% (active),53.4%,,27.8%,38%
COC(=O)[C@@H](OC)[C@@H]1Cc2cc3cc(OC4CC(OC5CC(O)C(O)C(C)O5)C(O)C(C)O4)c(C)c(O)c3c(O)c2C(=O)[C@H]1OC1CC(OC2CC(OC3CC(C)(O)C(O)C(C)O3)C(O)C(C)O2)C(O)C(C)O1 (stereo partly specified),7.16% (active),3.61% (active),-79.3% (active),4.99% (active),2.62% (active),-23.3% (active),-69.5% (active),-58.5% (active),-24% (active),-38% (active),9.91% (active),9.04% (active),-9.9% (active),13.7%,,14.8%,-42.9% (active),2.91% (active),-9.54% (active)
C[C@@H]1COC(Nc2ccc3ncnc(Nc4ccc(OCc5nccs5)c(Cl)c4)c3c2)=N1,29.2%,14.8%,27.9%,67.8%,42.3%,8.43% (active),-39% (active),23.5%,17.8%,29.8%,32.2%,53.8%,18.7%,20.4%,23.3%,36.4%,,24.7%,18.4%
